# Laboratory results published in article PMC4336329 (PLoS ONE, 2015).
# Screen size: about 310,000 compounds; about 2,200 (0.71%) showed an effect of 50% or more. The effect is printed as a negative number. The sample as a whole holds a higher share of strong results than the screen did.
# Biological target: human ether-à-go-go-related gene (hERG) potassium channel (human, UniProt Q12809)
# Experiment: primary screen, population patch clamp on CHO cells stably expressing hERG; higher = less effect of the substance
# human ether-à-go-go-related gene (hERG) potassium channel, sequence (Q12809 whole entry, looked up): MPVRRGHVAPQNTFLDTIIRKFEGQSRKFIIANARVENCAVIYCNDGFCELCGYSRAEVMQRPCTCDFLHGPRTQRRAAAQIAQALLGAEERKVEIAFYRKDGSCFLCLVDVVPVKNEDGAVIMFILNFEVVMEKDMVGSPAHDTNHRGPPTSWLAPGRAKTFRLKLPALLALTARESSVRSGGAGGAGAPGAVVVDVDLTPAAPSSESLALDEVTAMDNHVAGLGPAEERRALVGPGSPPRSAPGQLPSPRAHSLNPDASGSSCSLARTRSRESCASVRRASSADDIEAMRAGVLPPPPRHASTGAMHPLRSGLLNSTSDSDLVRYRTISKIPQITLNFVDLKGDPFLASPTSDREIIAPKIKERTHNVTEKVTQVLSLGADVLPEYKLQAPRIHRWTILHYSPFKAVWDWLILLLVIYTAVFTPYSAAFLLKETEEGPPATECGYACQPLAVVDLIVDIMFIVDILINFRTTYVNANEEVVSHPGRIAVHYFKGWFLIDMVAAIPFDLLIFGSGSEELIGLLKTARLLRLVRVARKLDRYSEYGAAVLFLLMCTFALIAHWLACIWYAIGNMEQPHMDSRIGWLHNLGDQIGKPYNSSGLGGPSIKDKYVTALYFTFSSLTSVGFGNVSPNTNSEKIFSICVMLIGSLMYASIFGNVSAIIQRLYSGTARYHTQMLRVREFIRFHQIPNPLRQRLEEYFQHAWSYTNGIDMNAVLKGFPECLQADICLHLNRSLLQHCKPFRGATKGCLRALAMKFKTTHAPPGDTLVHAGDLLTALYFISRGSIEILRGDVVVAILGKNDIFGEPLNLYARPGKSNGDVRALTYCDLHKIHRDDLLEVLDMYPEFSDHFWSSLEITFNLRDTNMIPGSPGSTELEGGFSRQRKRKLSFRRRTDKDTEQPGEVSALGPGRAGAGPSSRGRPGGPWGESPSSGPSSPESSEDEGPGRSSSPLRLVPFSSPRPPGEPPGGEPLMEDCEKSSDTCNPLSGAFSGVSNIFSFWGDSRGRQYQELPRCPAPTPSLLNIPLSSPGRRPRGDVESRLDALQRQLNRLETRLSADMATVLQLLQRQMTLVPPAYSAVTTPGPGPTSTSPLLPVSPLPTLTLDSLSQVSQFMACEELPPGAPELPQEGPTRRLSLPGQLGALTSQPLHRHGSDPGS
row,Structure (SMILES),"hERG current change (%, negative = inhibition) at 1uM"
1,N#C/C(=C/c1ccc(-c2ccc(C(=O)O)c(Cl)c2)o1)C(=O)NCC1CCCO1 (centres unmarked),10.3%
2,CC(Nc1nc(N2CCCCC2)nc2ccccc12)c1ccccc1 (centres unmarked),-14.4%
3,Cc1ccc(S(=O)(=O)N2CCCC2C(=O)Nn2cnnc2)cc1 (centres unmarked),11.7%
4,COc1ccc(/C=N/N2CCN(C3c4ccccc4-c4ccccc43)CC2)cc1OC,12.9%
5,Cc1coc2cc3oc(=O)c(CCC(=O)N4C[C@H]5C[C@@H](C4)c4cccc(=O)n4C5)c(C)c3cc12,-16.8%
6,CSCC(C)N1CCC(CO)(CCCc2ccccc2)CC1 (centres unmarked),-11.2%
7,COc1cccc(NC(=S)NCc2cccnc2)c1,11.1%
8,CN1CCN(CC(=O)Nc2ccc(Cl)cc2C(=O)c2ccccc2)CC1,-83.3%
9,COC(=O)c1ccccc1NC(=O)CN1CCC(C)CC1,-0.0967%
10,O=C(Cn1cnc2c(oc3ccccc32)c1=O)NCC1CCCO1 (centres unmarked),9.36%
11,O=C(COc1nncc2ccccc12)NCCC1=CCCCC1,9.4%
12,O=C1CC2(CCN(C(=O)COc3ccc(F)cc3)CC2)Oc2ccccc21,-17%
13,CCOC(=O)N1CCN(C(=O)Cn2cc3c(n2)CCCC3)CC1,-51.2%
14,COc1cccc(-c2nc(CS(=O)(=O)CC(=O)NCCCN3CCc4ccccc4C3)c(C)o2)c1,-56.3%
15,CC(C)C(=O)Nc1ccc(NC(=O)c2ccccn2)cn1,12.6%
16,Cc1c(-c2ccccc2)oc2c(C(=O)OCC(=O)Nc3cccc(F)c3)cccc2c1=O,5.94%
17,CC(=O)Cc1ccccc1OCC(=O)O,18.9%
18,O=C(Nc1nnc(-c2cccnc2)o1)c1cccc(Cl)c1,3.43%
19,C=CCNC(=S)N1CCN(CCN=Cc2c(C)[nH]n(-c3ccc([N+](=O)[O-])cc3)c2=O)CC1,-27.3%

row,Structure (SMILES),"hERG current change (%, negative = inhibition) at 1uM"
1,CCc1ccc(CN2CCC(Oc3ccc(C(=O)N4CCCC4)cc3)CC2)cc1,-77.5%
2,CCOC(=O)c1ccc2c(c1)n(CCCS(=O)(=O)[O-])c(/C=C/c1ccc(Cl)cc1)[n+]2CC,-7.29%
3,CC1CCCN(CC(O)COC(c2ccccc2)c2ccccc2)C1 (centres unmarked),-15%
4,CC(=O)c1ccc2c(c1)OCCOCCOc1ccccc1OCCOCCO2,-82.5%
5,CN1CCN(c2ccc([N+](=O)[O-])cc2NC(=O)c2cccs2)CC1,-14.2%
6,CS(=O)(=O)N1CCN(C(=O)c2ccc(-c3ccccc3)cc2)CC1,9.18%
7,CCN(CC)CCOc1nnc(-c2ccc(OC)cc2)c2ccccc12,-25.1%
8,COc1ccc(CCNC(=O)C2CCCN(Cc3nc(-c4ccccc4C)oc3C)C2)cc1OC (centres unmarked),-2.12%
9,CCOc1ccc(C(=S)N2CCOCC2)cc1,5.79%
10,OC(COCc1ccc(Cl)cc1)CN1CCN(CC(O)COCc2ccc(Cl)cc2)CC1 (centres unmarked),-67.5%
11,CS(=O)(=O)N(Cc1cccc(CN(C(C(=O)O)c2ccccc2)S(C)(=O)=O)c1)C(C(=O)O)c1ccccc1 (centres unmarked),16.9%
12,CN1CCN(CC(=O)Nc2c(C(=O)c3ccccc3)oc3ccccc23)CC1,-83.2%
13,CC(C)CCN1CCN(CC(c2ccccc2)c2ccccc2)CC1CCO (centres unmarked),-81.9%
14,C/C(=N\Nc1nc2ccccc2[nH]1)c1ccc(C)o1,8.2%
15,O=C(NCCN1CCOCC1)/C(=C\c1ccc(Br)cc1)NC(=O)c1cccs1,-54%
16,Cc1ccc2nc(N3CCN(C)CC3)c(C#N)cc2c1,-10%
17,COc1ccc(CNC2CCN(Cc3ccccc3)CC2)cc1,-3.31%
18,CCc1noc(C)c1C(=O)Nc1sc(C(=O)N(C)C)c(C)c1C(=O)OC,-6.16%
19,COc1ccc(CN(C(=O)COc2ccccc2)c2ccccc2C(=O)O)cc1,22%

row,Structure (SMILES),"hERG current change (%, negative = inhibition) at 1uM"
1,COCCCNC(=S)NC1CC2CCCC(C1)N2Cc1cccs1 (centres unmarked),1.43%
2,COc1cc(/C=N/NC(=S)NCC2CCCO2)cc(OC)c1OC (centres unmarked),0.431%
3,Cc1cc(Cl)ccc1OCC(O)CN1C(C)CCCC1C.Cl (centres unmarked),-46.3%
4,O=C(NCCN1CCOCC1)c1cc2cc(Br)ccc2oc1=O,0.63%
5,CCN1/C(=C/c2cc[n+](C)cc2)C=Cc2cc(C)ccc21.[I-],-55.5%
6,CN(C)c1ccc(C(=O)Nc2ccc(O)c3c(=O)cc(-c4ccccc4Cl)oc23)cc1,2.71%
7,CCN1CCN(C(=O)COc2ccc(S(=O)(=O)Nc3ccc(Cl)cc3)cc2)CC1,12.1%
8,O=C(Cc1cccs1)NCc1cccc(Cl)c1,9.08%
9,COc1cc(CN2CCN(Cc3ccc(C)cc3)CC2)c([N+](=O)[O-])cc1OC.O=C(O)C(=O)O,-73.4%
10,CN(C)Cc1c(O)ccc2occ(C(=O)c3ccc(F)cc3)c12,-57.5%
11,O=C(NO)c1ccc(C(=O)N(C2CCCCC2)C2CCCCC2)cc1,3.06%
12,Nc1nc(CN2CCN(c3ccccc3F)CC2)nc(Nc2ccc3c(c2)OCCO3)n1,-38%
13,Cc1[nH]c2ccccc2c1C(=O)/C=C/c1ccccc1Cl,14.6%
14,CSc1cccc(NC(=S)N(CCCN2CCCC2)Cc2cccs2)c1,-17.9%
15,CCOc1cc2[nH]c(=S)n(Cc3ccc(C)o3)c(=O)c2cc1OCC,-3.56%
16,COC(=O)C1=C(c2cc3ccccc3o2)C[C@@H]2CC[C@H]1N2C(=O)NC1CCCCC1,-7.33%
17,C[C@@H](C(=O)Nc1ccc2ccccc2c1)[C@H]1C[C@]1(C)[C@H](NS(=O)(=O)c1ccc(-c2ccccc2)cc1)c1ccccc1,-8.41%
18,COC(=O)C1=C(C(=O)OC)SC2(S1)C(C(=O)OC)=C(C(=O)OC)SC1=C2c2cc(C)cc(C)c2NC1(C)C,19.8%
